Reference: PubChem BioAssay (EPA / NIEHS)
Calls of active or inactive are those of the source. Rule for the calls: active = hit-call score of the fitted dose curve at least 0.9, where 1 is the maximum; inactive = score below 0.9.

Experiment: APR_HepG2_MitoMass_72hr: Apredica 72-hour HepG2 Assay for Mitochondrial Mass (AID 2282924);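 note: MitoTracker Red CMXRos stain intensity per cell imaged as mitochondrial mass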
Conditions: high-content imaging, actives raise or lower the signal
In short: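 Readout is imaged MitoTracker Red (250 nM, 30 min, pre-fixation) signal, fitted bidirectionally against DMSO baseline. Human HepG2 liver cells received compound 0.39–200 uM in duplicate for 72 hr, final DMSO 0.5%.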

SMILES | outcome | AC50
O=[N+]([O-])c1ccc(Oc2ccc(Cl)cc2Cl)cc1 | inactive | –
Cn1cc(-c2ccccc2)c(=O)c(-c2cccc(C(F)(F)F)c2)c1 | inactive | –
Oc1ccccc1Cl | inactive | –
C=CCc1ccc2c(c1)OCO2 | inactive | –
Nc1cc(Cl)cc(C(=O)O)c1Cl | inactive | –
CC(C)N(Cc1ccccc1)C(=O)C(C)(C)C | inactive | –
ClCCOCCCl | inactive | –
CCOc1cccc(C2(N3CCN(c4ccccc4)CC3)CCC(C)CC2)c1 (configuration not stated) | inactive | –
CS(=O)(=O)NC(=O)c1cc(Oc2ccc(C(F)(F)F)cc2Cl)ccc1[N+](=O)[O-] | inactive | –
c1ccc(N=Nc2ccccc2)cc1 | inactive | –
CN(C)[C@@H]1C(=O)C(C(N)=O)=C(O)[C@@]2(O)C(=O)C3=C(O)c4c(O)cccc4[C@@](C)(O)[C@H]3C[C@@H]12 | inactive | –
CCC(C)c1ccc(O)cc1 (configuration not stated) | inactive | –
c1ccc2c(c1)oc1ccccc12 | inactive | –
CCCSC(=O)N(CCC)CCC | inactive | –
O=C(O)C1C2CCC(O2)C1C(=O)O (configuration not stated) | – | 50.2 µM (active)

Experiment: APR_HepG2_NuclearSize_72hr: Apredica 72-hour HepG2 Assay for Nuclear Size (AID 2282925)
Conditions: high-content imaging, actives raise or lower the signal
In short: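 Nuclear size was read by high-content imaging of Hoechst 33342 stain after formaldehyde fixation. Compounds ran 72 h on HepG2 at 0.39 to 200 uM, with final DMSO 0.5% v/v. Curves fitted both directions relative to DMSO control.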

SMILES | outcome | AC50
O=[N+]([O-])c1ccc(Oc2ccc(Cl)cc2Cl)cc1 | inactive | –
Cn1cc(-c2ccccc2)c(=O)c(-c2cccc(C(F)(F)F)c2)c1 | inactive | –
CN(C)c1ccccc1 | inactive | –
Oc1ccccc1Cl | inactive | –
C=CCc1ccc2c(c1)OCO2 | inactive | –
CCCCCCCCCCCCCN1CC(C)OC(C)C1 (configuration not stated) | inactive | –
Nc1cc(Cl)cc(C(=O)O)c1Cl | inactive | –
Nc1ccc(Cl)cc1N | inactive | –
CC(C)N(Cc1ccccc1)C(=O)C(C)(C)C | inactive | –
ClCCOCCCl | inactive | –
CO[C@@H]1[C@H](OC(=O)NC(=O)CCl)CC[C@]2(CO2)[C@H]1[C@@]1(C)O[C@@H]1CC=C(C)C | inactive | –
CCOc1cccc(C2(N3CCN(c4ccccc4)CC3)CCC(C)CC2)c1 (configuration not stated) | inactive | –
CCC12COCN1COC2 | inactive | –
CS(=O)(=O)NC(=O)c1cc(Oc2ccc(C(F)(F)F)cc2Cl)ccc1[N+](=O)[O-] | inactive | –
ClC1=C(Cl)C2(Cl)C3C(Cl)C=CC3C1(Cl)C2(Cl)Cl (configuration not stated) | inactive | –
Cc1ccc([N+](=O)[O-])cc1 | inactive | –
O=C(N[C@H](c1ccccc1)[C@@H]1CN2CCC1CC2)c1c(Cl)ccc(C(F)(F)F)c1Cl | inactive | –
CCCCOC(=O)c1ccccc1C(=O)OCc1ccccc1 | inactive | –
O=C1CCCO1 | inactive | –
c1ccc(N=Nc2ccccc2)cc1 | inactive | –
CN(C)[C@@H]1C(=O)C(C(N)=O)=C(O)[C@@]2(O)C(=O)C3=C(O)c4c(O)cccc4[C@@](C)(O)[C@H]3C[C@@H]12 | inactive | –
CCC(C)c1ccc(O)cc1 (configuration not stated) | inactive | –
c1ccc2c(c1)oc1ccccc12 | inactive | –
CCCSC(=O)N(CCC)CCC | inactive | –
CCCCCCCCn1sccc1=O | inactive | –
O=C(O)C1C2CCC(O2)C1C(=O)O (configuration not stated) | – | 36 µM (active)
Oc1ccc2ccc3cccc4ccc1c2c34 | – | 69.6 µM (active)
